SMILES strings stand for the structures. Where “and” joins values, the source holds several entries; their conditions need not be identical. Equal values may be shown once. Where a structure was tested more than once in an assay, its records may differ in their call. Calls of active or inactive are those of the source. Rule for the calls: active = hit-call score of the fitted dose curve at least 0.9, where 1 is the maximum; inactive = score below 0.9.

Our source for the AC50 and outcome values is PubChem BioAssay (EPA / NIEHS).

This assay can be described thus: ATG_NRF2_ARE_CIS: Attagene CIS-FACTORIAL HepG2 Assay for human Nuclear Factor Erythroid 2 Related Factor 2 (NFR2) response to Antioxidant Response Elements (ARE) (AID 2282992).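 For AC50: reporter mRNA level measured by RT-PCR and capillary electrophoresis fluorescence.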 The conditions noted are these: HepG2 Attagene ARE/NRF2 reporter, transcription factor activity; actives raise or lower the signal. An outline of the steps:
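Endogenous transcription factor activity in human liver HepG2 cells is tracked via a cis-element-driven reporter within a multiplexed set. mRNA induction is read by RT-PCR and capillary electrophoresis after 24 h, with DMSO as baseline.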
As a reminder, the AC50 is the midpoint of the concentration-response curve, whichever way the signal moves. As to `CCCCCOC(=O)c1ccccc1C(=O)OCCCCC`, the concentration at half-maximal activity (AC50) was 56.4 µM (active).
Turning to `c1ccc(C2CO2)cc1` (centres undefined), the molecule was called inactive.
As to `Clc1ccccc1Cl`, the molecule was classed as inactive.
In the case of `Brc1ccc(Oc2ccccc2)cc1`, the AC50 was 74 µM (active).
As for `[Cl-].[Cl-].[Hg+2]`, the AC50 is 5.59 µM (active).
Take `CN(C)[C@@H]1C(=O)C(C(N)=O)=C(O)[C@@]2(O)C(=O)C3=C(O)c4c(O)cccc4[C@@](C)(O)[C@H]3C[C@@H]12`: the call was inactive.
Still for that read-out and setting: the value for `Oc1ccc2ccc3cccc4ccc1c2c34` was “inactive”; that for `[As]#[In]` was “inactive”; that for `ClCCOCCCl` was “inactive”.
Same read-out and setting: next, `CN(C)C(=O)Nc1ccc(Cl)cc1`: “inactive”.
`CCNS(=O)(=O)C(F)(F)C(F)(F)C(F)(F)C(F)(F)C(F)(F)C(F)(F)C(F)(F)C(F)(F)F`: the AC50 was 25.7 µM (active) and 41.5 µM (active) and 13.3 µM (active).
Regarding `O=[N+]([O-])C(Br)(CO)CO`, the result was inactive.
In the case of `Cn1cc(-c2ccccc2)c(=O)c(-c2cccc(C(F)(F)F)c2)c1`, the AC50 is 44.2 µM (active).
On to `CC(C)N(Cc1ccccc1)C(=O)C(C)(C)C`, for which the outcome was inactive.
Take `O=C(Nc1ccccc1)c1ccccc1I`: the half-maximal activity concentration (AC50) is 20.3 µM (active).
For `C[C@]12C=CC3=C4CCC(=O)C=C4CC[C@H]3[C@@H]1CC[C@@H]2O`, the AC50 is 17.5 µM (active) and 11.3 µM (active); the result was inactive.
With `CNC(=O)Oc1cccc2c1OC(C)(C)C2`, the outcome was inactive.
On to `CN(C)c1ccccc1`, for which the result was inactive.
As for `CN(C)c1ccc(C(=O)c2ccc(N(C)C)cc2)cc1`, the call was inactive.
For the molecule `O=C(O)C1C2CCC(O2)C1C(=O)O` (centres undefined), the AC50 was 34.7 µM (active).
`CCCCCCCCn1sccc1=O`: the call was inactive.
Regarding `c1ccc(N=Nc2ccccc2)cc1`, the half-maximal activity concentration (AC50) is 61.2 µM (active).
In the case of `ClC1=C(Cl)C2(Cl)C3C(Cl)C=CC3C1(Cl)C2(Cl)Cl` (centres undefined), the result was inactive.
For the molecule `CC(C)(OOC(C)(C)c1ccccc1)c1ccccc1`, the AC50 was 29.1 µM (active).
The same measure, in the same setting: next, `c1ccc(NNc2ccccc2)cc1`: 27.8 µM (active).
For the molecule `O=[N+]([O-])c1ccc(Oc2ccc(Cl)cc2Cl)cc1`, the molecule was classed as inactive.
With `O=C(N[C@H](c1ccccc1)[C@@H]1CN2CCC1CC2)c1c(Cl)ccc(C(F)(F)F)c1Cl`, the AC50 is 3.02 µM (active).
Still for that read-out and setting: next, `CC(C)(C)C(O)(CCc1ccc(Cl)cc1)Cn1cncn1` (centres undefined): 88.8 µM (active).
